The values that follow come from PubChem BioAssay (Tox21).

Records with an inconclusive call do not appear. Unmarked numbers belong to inactive results. Calls of active or inactive are those of the source. Calls follow the shape of the dose curve; as a rule, active = well fitted cell-killing curve with a large enough effect in the repeat runs; inconclusive = weak or mixed curves, or effect the other way; inactive = flat fitted curve, though single readings scatter.

A short description of test [1]: cAMP Responsive Elements (CRE) small molecule antagonists, cell-based qHTS assay: qHTS cell viability counter screen (AID 2060913). Also: nearly all actives have a fitted effect of over 40% in size. The method, boiled down: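 Steps: cells plated and held 18 hrs at 37 C/5% CO2; compounds and NKH477 (0.25 uM final) added; 3 hrs incubation; reporter substrate read; CellTiter-Glo added to measure cytotoxicity by luminescence.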
(In general: Quantitative high-throughput screening tests each substance at several concentrations.)

The nature of test [2]: cAMP Responsive Elements (CRE) small molecule agonists, cell-based qHTS assay: qHTS cell viability counter screen (AID 2060914).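 Also: viability read after 3 h of compound exposure; nearly all actives have a fitted effect of over 50% in size.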 The method, boiled down:
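HEK 293T CRE-bla; DMEM + 10% dialyzed FBS, 25 mM HEPES; 18 h pre-incubation; compound 3 h, 37 °C/5% CO2; CellTiter-Glo added after reporter read; luminescence after 30 min RT.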
% is scaled to controls: 0 for no effect and ±100 for the full control effect; potency is read from the fitted curve at half-maximal effect.

With `O=C(O)c1ccccc1C(=O)O`, the Potency entry in test [1] and in test [2] was “inactive” in each case.
On to `CN1C(=O)CC[C@H]1c1cccnc1`, for which the Potency entry in test [1] and in test [2] was “inactive” each time.
Consider `CCOC(=O)CCCCCCCCC(=O)OCC`, for which the Potency entry in test [1] and in test [2] was “inactive” each time.
Consider `O=c1[nH]c(=O)n([C@H]2C[C@H](O)[C@@H](CO)O2)cc1I`, for which the Potency result in test [1] and in test [2] was “inactive” in each case.
On to `CCCCCCOc1ccccc1C(N)=O`, for which the Potency entry in test [1] and in test [2] was “inactive” throughout.
On to `CS(=O)(=O)c1ccc(-c2cn3ccccc3n2)cc1`, for which, in test [1], the Potency is 26.6 µM (active). Also, the Potency result in test [2] is “inactive”.
As to `CC(O)c1ccccc1` (stereo not given), the Potency entry in test [1] and in test [2] was “inactive” each time.
On to `O=C(O)COc1nn(Cc2ccccc2)c2ccccc12`, for which the Potency entry in test [1] and in test [2] was “inactive” in each case.
On to `CN(C)CCOC(c1ccccc1)c1ccc(Br)cc1` (stereo not given), for which the Potency result in test [1] and in test [2] was “inactive” in each case.
Consider `COC(=O)CCSCCC(=O)OC`, for which the Potency result in test [1] and in test [2] was “inactive” in each case.
As for `Cc1cnc(C(=O)NCCc2ccc(S(=O)(=O)NC(=O)NC3CCCCC3)cc2)cn1`, the Potency entry in test [1] and in test [2] was “inactive” throughout.
For `CCOC(=O)/C=C(C)/C=C/C=C(C)/C=C/c1c(C)cc(OC)c(C)c1C`, the Potency result in test [1] and in test [2] was “inactive” throughout.
With `O=C(OCCc1ccccc1)c1ccccc1`, the Potency result in test [1] and in test [2] was “inactive” throughout.
As for `CC(C)=NNC(N)=S`, the Potency result in test [1] and in test [2] was “inactive” in each case.
For `C=CCS(=O)(=O)O`, the Potency result in test [1] and in test [2] was “inactive” throughout.
In the case of `CC1=CCC(C(C)C)C=C1` (stereo not given), the Potency entry in test [1] and in test [2] was “inactive” throughout.
With `CSc1ccc2c(c1)N(CCC1CCCCN1C)c1ccccc1S2` (stereo not given), the Potency in test [1] and in test [2] was 60.9 µM (active) in each case.
In the case of `CC(Cl)C(Cl)Cl` (stereo not given), the Potency result in test [1] and in test [2] was “inactive” each time.
For the compound `c1ccc2c(c1)CCc1ccccc1N2`, the Potency result in test [1] and in test [2] was “inactive” in each case.
For the compound `OCC(O)[C@@H](O)[C@H](O)[C@H](O)CO[C@H]1O[C@H](CO)[C@@H](O)[C@H](O)[C@H]1O` (stereo not given in full), the Potency result in test [1] and in test [2] was “inactive” in each case.
For the compound `CCCCCCCCCCCCCCCCOS(=O)(=O)O`, the Potency entry in test [1] and in test [2] was “inactive” each time.
Turning to `O=C(O)Cc1ccc2c(c1)C(=O)c1ccccc1CO2`, the Potency entry in test [1] and in test [2] was “inactive” throughout.
For the compound `COc1ccc2c(c1)CCCC2=O`, the Potency entry in test [1] and in test [2] was “inactive” each time.
Turning to `CC(=O)Nc1cccc(O)c1`, the Potency result in test [1] and in test [2] was “inactive” each time.
In the case of `CC(C(=O)O)c1ccc2c(c1)[nH]c1ccc(Cl)cc12` (stereo not given), the Potency result in test [1] and in test [2] was “inactive” throughout.
As for `CC1(C)C(=O)N(Cl)C(=O)N1Br`, the Potency entry in test [1] and in test [2] was “inactive” throughout.
Turning to `c1ccc2c(c1)Cc1ccccc1-2`, the Potency result in test [1] and in test [2] was “inactive” each time.
Consider `O=C(O)[C@H](O)[C@@H](O)[C@H](O[C@@H]1O[C@H](CO)[C@H](O)[C@H](O)[C@H]1O)[C@H](O)CO`, for which the Potency result in test [1] and in test [2] was “inactive” in each case.
As for `OCCN1CN(CCO)CN(CCO)C1`, the Potency entry in test [1] and in test [2] was “inactive” throughout.
Consider `CC(=O)Nc1nnc(S(N)(=O)=O)s1`, for which the Potency entry in test [1] and in test [2] was “inactive” throughout.
In the case of `Cc1cccc(C)c1[N+](=O)[O-]`, the Potency entry in test [1] and in test [2] was “inactive” each time.
`C[C@H]1NCc2cc(-c3ccc4c(=O)c(C(=O)O)cn(C5CC5)c4c3OC(F)F)ccc21`: in test [1], the viability change, negative = cytotoxic is 4.45% [at 18.9 µM]. Also, the activity change, negative = cytotoxicity in test [2] is -2.79% [at 18.9 µM].
As to `NC[C@H](O)c1ccc(O)c(O)c1`, the Potency entry in test [1] and in test [2] was “inactive” in each case.
With `O=C(/C=C/c1ccc([N+](=O)[O-])cc1)c1ccccc1`, the Potency result in test [1] and in test [2] was “inactive” throughout.
Take `C[C@H]1C[C@H](O)c2ccsc2S1(=O)=O`: the Potency result in test [1] and in test [2] was “inactive” each time.
As to `CNc1ccccc1`, the Potency result in test [1] and in test [2] was “inactive” in each case.
With `CC1(C)C2=CCCC(C)(C)[C@]23CC[C@H]1C3`, the Potency entry in test [1] and in test [2] was “inactive” throughout.
For `CO[C@@H]1[C@H](OC(=O)/C=C/C=C/C=C/C=C/C(=O)O)CC[C@]2(CO2)[C@H]1[C@@]1(C)O[C@@H]1CC=C(C)C`, the Potency entry in test [1] and in test [2] was “inactive” throughout.
Take `OCCCC1CCCCC1`: the Potency result in test [1] and in test [2] was “inactive” throughout.
Take `O=C(O)CCCCCCCCCCC(=O)O`: the Potency entry in test [1] and in test [2] was “inactive” in each case.
Take `CCCCCCCCCCCCC1CO1` (stereo not given): the Potency result in test [1] and in test [2] was “inactive” in each case.
`CCCCCCCCCC(C)=O`: the Potency entry in test [1] and in test [2] was “inactive” each time.
`COc1ccc(/C=C/c2cc(OC)cc(=O)o2)cc1`: the Potency result in test [1] and in test [2] was “inactive” in each case.
Take `Nc1cccc(N)n1`: the Potency entry in test [1] and in test [2] was “inactive” throughout.
Take `CC(C)OC(=O)C(C(=O)OC(C)C)=C1SC=CS1`: the Potency entry in test [1] and in test [2] was “inactive” each time.
As to `C1CSCCS1`, the Potency entry in test [1] and in test [2] was “inactive” in each case.
With `CC[C@]12CCCN3CCc4c(n(c5ccccc45)C(=O)C1)[C@@H]32`, the Potency result in test [1] and in test [2] was “inactive” in each case.
Turning to `CC(C)Nc1ccccc1`, the Potency result in test [1] and in test [2] was “inactive” each time.
As for `c1cnc2c(c1)ccc1cccnc12`, the Potency result in test [1] and in test [2] was “inactive” throughout.
On to `O[C@@H]1CO[C@H]2[C@@H]1OC[C@@H]2O`, for which the Potency entry in test [1] and in test [2] was “inactive” throughout.
Consider `CSc1cnccn1`, for which the Potency result in test [1] and in test [2] was “inactive” in each case.
With `COc1cc(OC)c(C(=O)CCCN2CCCC2)c(OC)c1`, the Potency result in test [1] and in test [2] was “inactive” each time.
For `CCCC1CCC(=O)O1` (stereo not given), the Potency entry in test [1] and in test [2] was “inactive” each time.
Turning to `C1CCC2=NCCCN2CC1`, the Potency entry in test [1] and in test [2] was “inactive” in each case.
As for `CC(C)=CCC[C@H](C)CC=O`, the Potency result in test [1] and in test [2] was “inactive” in each case.
For `CCCCOC(=O)CCCCC(=O)OCCCC`, the Potency entry in test [1] and in test [2] was “inactive” throughout.
Regarding `OCCN(CCO)CCN(CCO)CCO`, the Potency entry in test [1] and in test [2] was “inactive” each time.
For the compound `CN(C)CCN1CCOCC1`, the Potency result in test [1] and in test [2] was “inactive” in each case.
In the case of `Cc1ccc(C(C)(C)C)c(O)c1`, the Potency result in test [1] and in test [2] was “inactive” each time.
Consider `CSC(=O)c1cccc2nnsc12`, for which the Potency result in test [1] and in test [2] was “inactive” each time.
